{"source": "PubChem BioAssay (Tox21)", "note": "“And” between values parts separate entries of the source, which are not always exact repeats. Identical values can stand only once. Results filed as inconclusive are left out. Where a call stands in place of a potency, no number is given. A structure can be active in one record and inactive in another. The source made the active and inactive calls. Unless noted, calls come from the whole dose curve; as a rule, active = well fitted curve in the direction sought with a large enough effect in the repeat runs; inconclusive = weak or mixed curves; inactive = no such curve, though single readings can be large; an effect the other way counts as inactive or inconclusive. Potency is the fitted concentration of half-maximal effect.", "data": [{"biological_target": "Nuclear receptor subfamily 1 group I member 3 (Homo sapiens) (UniProt Q14994)", "sequence (Q14994 whole entry, looked up)": "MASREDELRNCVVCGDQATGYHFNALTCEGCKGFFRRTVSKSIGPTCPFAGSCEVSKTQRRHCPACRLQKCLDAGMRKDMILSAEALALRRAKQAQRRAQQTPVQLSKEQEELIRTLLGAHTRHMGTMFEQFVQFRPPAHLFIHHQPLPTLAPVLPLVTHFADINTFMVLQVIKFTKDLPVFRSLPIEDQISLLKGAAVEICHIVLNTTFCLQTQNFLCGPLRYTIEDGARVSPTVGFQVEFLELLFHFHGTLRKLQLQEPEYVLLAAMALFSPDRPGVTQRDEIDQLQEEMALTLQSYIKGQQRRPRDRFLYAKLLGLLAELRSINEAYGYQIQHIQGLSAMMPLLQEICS", "test": "qHTS assay to identify small molecule antagonists of the constitutive androstane receptor (CAR) signaling pathway (AID 1224838); note: nearly all actives have a fitted effect of over 40% in size", "conditions": "HepG2-CYP2B6-hCAR luciferase, CITCO-stimulated, 24 h; series mostly up to 92.4 µM", "summary_of_the_method": "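Luminescence from a CYP2B6-2.2kb promoter reporter in hCAR-expressing HepG2 cells reflects CAR signaling. Cells received compounds at 15 concentrations and 50 nM CITCO (final), then incubated 24 h at 37 C/5% CO2.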", "values": [{"smiles": "CC(=O)[O][Hg][c]1ccccc1", "Potency": "2.41 µM (active) and 4.33 µM (active) and 5.31 µM (active)"}, {"smiles": "Cc1cc(Cl)ccc1OCC(=O)O", "Potency": "inactive"}, {"smiles": "CCC(=O)C(CC(C)N(C)C)(c1ccccc1)c1ccccc1", "note": "(stereo not drawn)", "Potency": "inactive"}, {"smiles": "Nc1ccc(-c2ccc(N)cc2)cc1", "Potency": "inactive"}, {"smiles": "CCNc1nc(Cl)nc(NCC)n1", "Potency": "inactive"}, {"smiles": "O=[N+]([O-])c1ccccc1O", "Potency": "inactive"}, {"smiles": "O=C(O)C(Cl)(Cl)Cl", "Potency": "inactive"}, {"smiles": "Cc1cc(-c2ccc(N)c(C)c2)ccc1N", "Potency": "inactive"}, {"smiles": "O=P1(N(CCCl)CCCl)NCCCO1", "note": "(stereo not drawn)", "Potency": "inactive"}, {"smiles": "O=C(O)c1ccccc1O", "Potency": "inactive"}, {"smiles": "CCOP(=S)(OCC)Oc1ccc2c(C)c(Cl)c(=O)oc2c1", "Potency": "inactive"}, {"smiles": "Oc1ccccc1-c1ccccc1", "Potency": "inactive"}, {"smiles": "COCC(=O)N(c1c(C)cccc1C)C(C)C(=O)OC", "note": "(stereo not drawn)", "Potency": "inactive"}, {"smiles": "Oc1cccc2cccnc12", "Potency": "1.38 µM (active) and 770 nM (active) and inactive"}, {"smiles": "OCCOc1ccccc1", "Potency": "inactive"}, {"smiles": "C[C@]12CCC(=O)C=C1CC[C@@H]1[C@@H]2CC[C@]2(C)C(=O)CC[C@@H]12", "Potency": "inactive"}, {"smiles": "CC[N+](CC)(CC)CC", "Potency": "inactive"}, {"smiles": "COP(=O)(OC)C(O)C(Cl)(Cl)Cl", "note": "(stereo not drawn)", "Potency": "inactive"}, {"smiles": "C1CCC(NC2CCCCC2)CC1", "Potency": "inactive"}, {"smiles": "Cc1cc(Cl)ccc1N", "Potency": "inactive"}, {"smiles": "Nc1ccc(Cl)cc1", "Potency": "inactive"}]}, {"biological_target": "Nuclear receptor subfamily 1 group I member 3 (Homo sapiens) (UniProt Q14994)", "test": "qHTS assay to identify small molecule agonists of the constitutive androstane receptor (CAR) signaling pathway (AID 1224839); note: nearly all actives have a fitted effect of over 15% in size", "conditions": "HepG2 hCAR CYP2B6-luciferase, agonist mode, 24 h; series mostly up to 92.4 µM", "summary_of_the_method": "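In this screen, CAR-driven CYP2B6 promoter activity is measured by luminescence in HepG2-CYP2B6-hCAR cells after 24 h with test compounds and 0.75 uM PK11195 (final concentration).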", "values": [{"smiles": "CC(=O)[O][Hg][c]1ccccc1", "Potency": "inactive"}, {"smiles": "Cc1cc(Cl)ccc1OCC(=O)O", "Potency": "inactive"}, {"smiles": "CCC(=O)C(CC(C)N(C)C)(c1ccccc1)c1ccccc1", "note": "(stereo not drawn)", "Potency": "inactive"}, {"smiles": "Nc1ccc(-c2ccc(N)cc2)cc1", "Potency": "53.9 µM (active) and inactive and 21.7 µM (active)"}, {"smiles": "CCNc1nc(Cl)nc(NCC)n1", "Potency": "inactive"}, {"smiles": "O=[N+]([O-])c1ccccc1O", "Potency": "inactive"}, {"smiles": "O=C(O)C(Cl)(Cl)Cl", "Potency": "inactive"}, {"smiles": "Cc1cc(-c2ccc(N)c(C)c2)ccc1N", "Potency": "12.2 µM (active)"}, {"smiles": "O=P1(N(CCCl)CCCl)NCCCO1", "note": "(stereo not drawn)", "Potency": "inactive"}, {"smiles": "O=C(O)c1ccccc1O", "Potency": "inactive"}, {"smiles": "CCOP(=S)(OCC)Oc1ccc2c(C)c(Cl)c(=O)oc2c1", "Potency": "31 µM (active) and 27.3 µM (active) and 29.8 µM (active)"}, {"smiles": "Oc1ccccc1-c1ccccc1", "Potency": "inactive and 35.2 µM (active)"}, {"smiles": "COCC(=O)N(c1c(C)cccc1C)C(C)C(=O)OC", "note": "(stereo not drawn)", "Potency": "inactive"}, {"smiles": "OCCOc1ccccc1", "Potency": "inactive"}, {"smiles": "C[C@]12CCC(=O)C=C1CC[C@@H]1[C@@H]2CC[C@]2(C)C(=O)CC[C@@H]12", "Potency": "inactive"}, {"smiles": "CC[N+](CC)(CC)CC", "Potency": "inactive"}, {"smiles": "C1CCC(NC2CCCCC2)CC1", "Potency": "inactive"}, {"smiles": "Cc1cc(Cl)ccc1N", "Potency": "inactive"}, {"smiles": "Nc1ccc(Cl)cc1", "Potency": "inactive"}]}, {"tested_on": "not listed separately", "test": "qHTS assay to identify small molecule antagonists of the estrogen related receptor signaling pathway with the pleiotropic PPARgamma coactivator (PGC) from Tox21 10K library - cell viability counter screen (AID 1224840; active = well fitted cell-killing curve with a large enough effect in the repeat runs, not every such curve was filed as active; note: nearly all actives have a fitted effect of over 40% in size)", "conditions": "PGC/ERR reporter cells viability, CellTiter-Fluor, 17.5 h; series mostly up to 92.4 µM", "summary_of_the_method": "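Cell viability is measured by CellTiter-Fluor fluorescence in PGC/ERR cells that receive compounds after a 6-hour attachment period and are then incubated 17.5 hours at 37 C.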", "values": [{"smiles": "CC(=O)[O][Hg][c]1ccccc1", "Potency": "1.92 µM (active) and 2.43 µM (active) and 6.68 µM (active)"}, {"smiles": "CCCC[n+]1ccc(C)cc1", "Potency": "inactive"}, {"smiles": "Cc1cc(Cl)ccc1OCC(=O)O", "Potency": "inactive"}, {"smiles": "CCC(=O)C(CC(C)N(C)C)(c1ccccc1)c1ccccc1", "note": "(stereo not drawn)", "Potency": "inactive"}, {"smiles": "Nc1ccc(-c2ccc(N)cc2)cc1", "Potency": "inactive"}, {"smiles": "CCNc1nc(Cl)nc(NCC)n1", "Potency": "inactive"}, {"smiles": "O=[N+]([O-])c1ccccc1O", "Potency": "inactive"}, {"smiles": "O=C(O)C(Cl)(Cl)Cl", "Potency": "inactive"}, {"smiles": "Cc1cc(-c2ccc(N)c(C)c2)ccc1N", "Potency": "inactive"}, {"smiles": "O=P1(N(CCCl)CCCl)NCCCO1", "note": "(stereo not drawn)", "Potency": "inactive"}, {"smiles": "O=C(O)c1ccccc1O", "Potency": "inactive"}, {"smiles": "CCOP(=S)(OCC)Oc1ccc2c(C)c(Cl)c(=O)oc2c1", "Potency": "inactive"}, {"smiles": "Oc1ccccc1-c1ccccc1", "Potency": "inactive"}, {"smiles": "COCC(=O)N(c1c(C)cccc1C)C(C)C(=O)OC", "note": "(stereo not drawn)", "Potency": "inactive"}, {"smiles": "COc1ccccc1N", "Potency": "inactive"}, {"smiles": "Oc1cccc2cccnc12", "Potency": "2.43 µM (active) and inactive"}, {"smiles": "OCCOc1ccccc1", "Potency": "inactive"}, {"smiles": "C[C@]12CCC(=O)C=C1CC[C@@H]1[C@@H]2CC[C@]2(C)C(=O)CC[C@@H]12", "Potency": "inactive"}, {"smiles": "CC[N+](CC)(CC)CC", "Potency": "inactive"}, {"smiles": "O=C(O)CCl", "Potency": "inactive"}, {"smiles": "COP(=O)(OC)C(O)C(Cl)(Cl)Cl", "note": "(stereo not drawn)", "Potency": "inactive"}, {"smiles": "C1CCC(NC2CCCCC2)CC1", "Potency": "inactive"}, {"smiles": "CCn1cc[n+](C)c1C", "Potency": "inactive"}, {"smiles": "Cc1cc(Cl)ccc1N", "Potency": "inactive"}, {"smiles": "CCCCCCCCCCCC(=O)O", "Potency": "inactive"}, {"smiles": "CCCCCC[n+]1ccccc1", "Potency": "inactive"}, {"smiles": "O=[N+]([O-])O", "Potency": "inactive"}, {"smiles": "CCCCCCCCn1cc[n+](C)c1", "Potency": "inactive"}, {"smiles": "CCCC[n+]1ccccc1", "Potency": "inactive"}, {"smiles": "Nc1ccc(Cl)cc1", "Potency": "inactive"}, {"smiles": "CC[n+]1ccccc1", "Potency": "inactive"}, {"smiles": "CNC", "Potency": "inactive"}]}, {"tested_on": "not listed separately", "test": "qHTS assay to identify small molecule antagonists of the estrogen related receptor signaling pathway with the pleiotropic PPARgamma coactivator (PGC) from Tox21 10K library (AID 1224841; call rule not given here; note: actives are mostly falling curves and most rising ones were filed inactive; nearly all actives have a fitted effect of over 50% in size)", "conditions": "PGC/ERR reporter cell line, ONE-Glo luciferase, 18 h; series mostly up to 92.4 µM", "summary_of_the_method": "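Cells stably carrying the PGC/ERR reporter, seeded at 2,000 per well, received pin-transferred compounds 6 h post-plating. Exposure lasted 18 h at 37 C. Signal: One-Glo luminescence.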", "values": [{"smiles": "CC(=O)[O][Hg][c]1ccccc1", "Potency": "2.71 µM (active) and 4.86 µM (active) and 9.44 µM (active)"}, {"smiles": "CCNc1nc(Cl)nc(NCC)n1", "Potency": "inactive"}, {"smiles": "O=[N+]([O-])c1ccccc1O", "Potency": "inactive"}, {"smiles": "O=P1(N(CCCl)CCCl)NCCCO1", "note": "(stereo not drawn)", "Potency": "inactive"}, {"smiles": "CCOP(=S)(OCC)Oc1ccc2c(C)c(Cl)c(=O)oc2c1", "Potency": "inactive"}, {"smiles": "COCC(=O)N(c1c(C)cccc1C)C(C)C(=O)OC", "note": "(stereo not drawn)", "Potency": "inactive"}, {"smiles": "COc1ccccc1N", "Potency": "inactive"}, {"smiles": "OCCOc1ccccc1", "Potency": "inactive"}, {"smiles": "C[C@]12CCC(=O)C=C1CC[C@@H]1[C@@H]2CC[C@]2(C)C(=O)CC[C@@H]12", "Potency": "67.4 µM (active) and inactive"}, {"smiles": "O=C(O)CCl", "Potency": "inactive"}, {"smiles": "COP(=O)(OC)C(O)C(Cl)(Cl)Cl", "note": "(stereo not drawn)", "Potency": "24.6 µM (active) and inactive"}]}]}
